Consider 38 compounds from PubChem BioAssay (Tox21).

Inconclusive results are not listed. Calls of active or inactive are those of the source. Unless noted, calls come from the whole dose curve; as a rule, active = well fitted curve in the direction sought with a large enough effect in the repeat runs; inconclusive = weak or mixed curves; inactive = no such curve, though single readings can be large; an effect the other way counts as inactive or inconclusive.

The nature of test [1]: qHTS assay for small molecule disruptors of the mitochondrial membrane potential (AID 720635). Note: potency is the fitted concentration of half-maximal effect. In outline: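 Mitochondrial membrane potential tracked with Mito-MPS dye, red aggregates (ex 540/em 590 nm) against green monomers (ex 490/em 535 nm). Compound treatment 1 hr at 37C, dye 30 min in HepG2.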
In test [2] the target is Estrogen receptor (Homo sapiens) (UniProt P03372). Nature of the test: qHTS assay to identify small molecule antagonists of the estrogen receptor alpha (ER-alpha) signaling pathway (AID 743069; active = well fitted curve in the direction sought with a large enough effect in the signal ratio in the repeat runs, not every such curve was filed as active; the % refers to the signal ratio). In outline: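 Antagonist mode: compounds in DMSO were co-added with 17beta-estradiol to ER-alpha-bla HEK293 cells (2% charcoal-stripped serum) and left 18 h at 37C. Reporter inhibition was measured as FRET fluorescence after 2 h LiveBLAzer substrate at room temperature.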

Test [3] in a line: qHTS assay to identify small molecule antagonists of the estrogen receptor alpha (ER-alpha) signaling pathway using the BG1 cell line (AID 743080; calls by dose curve;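 note: BG1 cells stimulated with 17beta-estradiol alongside compound; series mostly up to about 70 µM; nearly all actives have a fitted effect of over 25% in size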). In outline: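 Luciferase inhibition measured with ONE-Glo after 30 min at RT in BG1Luc4E2 cells given test compounds and 17beta-estradiol for 21.5 h at 37 C; CellTiter-Fluor viability read in the same wells beforehand.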
The nature of test [4]: qHTS assay for small molecule agonists of the p53 signaling pathway (AID 651631; calls by dose curve; note: nearly all actives have a fitted effect of over 15% in size). An outline of the steps:
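Quantitative high-throughput format: 4,000 p53RE-bla HCT-116 cells/well, 5 h pre-incubation, 16 h compound exposure at 37 °C, 2 h room-temperature substrate step, fluorescence intensity measured.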

Test [5] addresses Androgen receptor (Homo sapiens) (UniProt P10275). Kind of test: qHTS assay to identify small molecule antagonists of the androgen receptor (AR) signaling pathway (AID 743035; active = well fitted inhibition curve with a large enough effect in the signal ratio in the repeat runs, not every such curve was filed as active; the % refers to the signal ratio; note: potency is the fitted concentration of half-maximal effect). An outline of the steps:
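Reporter HEK293 cells were exposed to compounds and R1881 overnight (16 h, 37C); beta-lactamase activity was then quantified by FRET fluorescence.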

For test [6] the target is unchanged. Kind of test: qHTS assay to identify small molecule antagonists of the androgen receptor (AR) signaling pathway using the MDA cell line (AID 743042; note: nearly all actives have a fitted effect of over 55% in size; note: potency is the fitted concentration of half-maximal effect). In outline:
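Antagonist mode: compounds plus R1881 agonist added to MDA-kb2 AR-luc cells, incubated 16 h at 37C. Luciferase reporter luminescence quantified, with multiplexed CellTiter-Fluor readout for cell viability.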

For test [7] the target is unchanged. Kind of test: qHTS assay to identify small molecule agonists of the androgen receptor (AR) signaling pathway using the MDA cell line (AID 743040; note: nearly all actives have a fitted effect of over 20% in size; note: potency is the fitted concentration of half-maximal effect). In outline:
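Luciferase agonist assay: 16 h compound exposure at 37C without CO2 in MDA-kb2 AR-luc cells, whose MMTV promoter responds to both AR and GR. Luminescence measured after 30 min room-temperature incubation with ONE-Glo.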

Chain of Estrogen receptor (Homo sapiens) (P03372 whole entry, looked up): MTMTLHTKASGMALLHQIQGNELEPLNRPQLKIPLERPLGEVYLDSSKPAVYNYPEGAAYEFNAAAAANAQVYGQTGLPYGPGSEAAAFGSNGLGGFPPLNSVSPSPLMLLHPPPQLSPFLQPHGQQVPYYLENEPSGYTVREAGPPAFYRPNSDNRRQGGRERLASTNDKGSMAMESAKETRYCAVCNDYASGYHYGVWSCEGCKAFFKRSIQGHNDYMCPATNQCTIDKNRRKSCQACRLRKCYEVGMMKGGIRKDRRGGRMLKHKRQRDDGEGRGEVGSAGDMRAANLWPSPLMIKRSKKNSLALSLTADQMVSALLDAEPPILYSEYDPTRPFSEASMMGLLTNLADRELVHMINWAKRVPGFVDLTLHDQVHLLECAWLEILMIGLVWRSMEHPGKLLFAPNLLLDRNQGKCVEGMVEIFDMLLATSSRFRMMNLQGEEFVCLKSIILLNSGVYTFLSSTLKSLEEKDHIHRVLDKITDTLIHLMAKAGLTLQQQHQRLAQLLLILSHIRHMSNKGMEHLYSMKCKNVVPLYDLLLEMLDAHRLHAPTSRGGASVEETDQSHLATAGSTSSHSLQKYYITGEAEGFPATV
Chain of Androgen receptor (Homo sapiens) (P10275 whole entry, looked up): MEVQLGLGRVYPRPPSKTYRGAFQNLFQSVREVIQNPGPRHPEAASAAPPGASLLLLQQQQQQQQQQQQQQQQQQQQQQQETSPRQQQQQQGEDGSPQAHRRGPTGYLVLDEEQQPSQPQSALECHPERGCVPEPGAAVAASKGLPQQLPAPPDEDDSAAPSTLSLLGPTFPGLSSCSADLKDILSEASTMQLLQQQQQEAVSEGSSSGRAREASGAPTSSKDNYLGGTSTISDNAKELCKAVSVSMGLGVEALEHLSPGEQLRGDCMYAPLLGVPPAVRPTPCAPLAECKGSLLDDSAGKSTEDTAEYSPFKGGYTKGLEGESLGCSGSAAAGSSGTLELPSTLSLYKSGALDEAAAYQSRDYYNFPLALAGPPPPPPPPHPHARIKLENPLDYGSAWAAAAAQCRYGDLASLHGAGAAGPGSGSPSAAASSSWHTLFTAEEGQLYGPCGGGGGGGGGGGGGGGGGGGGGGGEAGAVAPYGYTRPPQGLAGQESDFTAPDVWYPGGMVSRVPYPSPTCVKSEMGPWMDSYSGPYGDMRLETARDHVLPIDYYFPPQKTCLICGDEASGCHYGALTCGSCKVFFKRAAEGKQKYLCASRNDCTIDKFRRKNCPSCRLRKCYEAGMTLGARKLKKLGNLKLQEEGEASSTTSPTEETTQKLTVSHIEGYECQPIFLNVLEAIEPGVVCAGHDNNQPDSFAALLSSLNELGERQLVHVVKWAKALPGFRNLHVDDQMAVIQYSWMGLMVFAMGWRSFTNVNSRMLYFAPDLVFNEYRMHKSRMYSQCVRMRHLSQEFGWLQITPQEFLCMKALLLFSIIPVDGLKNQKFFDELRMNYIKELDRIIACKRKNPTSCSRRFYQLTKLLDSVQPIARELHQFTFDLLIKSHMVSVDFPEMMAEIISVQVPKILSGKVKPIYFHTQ

Consider `CNc1ccc(C(=O)CC(O)CCC(C)C2OC(=O)CC(O)CC(=O)CC(O)CC(O)CC(O)CC(O)CC3(O)CC(O)C(C(=O)OC)C(CC(O[C@@H]4O[C@H](C)[C@@H](O)[C@H](N)[C@@H]4O)/C=C/C=C/C=C/C=C/C=C/C=C/C=C/C2C)O3)cc1` (some centres undefined), for which the Potency in test [1] is 16.8 µM (active). Further, the Potency result in test [2] and in test [3] was “inactive” throughout.

Take `COC([CH2][Hg])CNC(=O)c1ccccc1OCC(=O)O` (centres undefined): the Potency entry in test [2] is “inactive”.

`CCCCCCC(=O)O[C@H]1CC[C@H]2[C@@H]3CC[C@H]4CC(=O)C=C(C)[C@]4(C)[C@H]3CC[C@]12C`: the Potency result in test [3] was “inactive”.

On to `O=C(CCl)c1ccc(Oc2ccc(C(=O)CCl)cc2)cc1`, for which the Potency entry in test [1], in test [2] and in test [3] was “inactive” throughout.

Regarding `CCN(CC)C(=O)N[C@H]1C[C@@H]2c3cccc4[nH]cc(c34)C[C@H]2N(C)C1`, the Potency entry in test [4], in test [5] and in test [6] was “inactive” in each case.

As for `Cc1cccc(C(C)c2cnc[nH]2)c1C` (centres undefined), the Potency result in test [1] is “inactive”.

For the compound `COc1ccc2c(c1)C13CCCC[C@@H]1C(C2)N(C)CC3` (some centres undefined), the Potency result in test [2] and in test [3] was “inactive” in each case.

In the case of `C[C@]12CCC(=O)C=C1C=C[C@@H]1[C@@H]2CC[C@@]2(C)[C@H]1CC[C@@]2(O)CCC(=O)O`, the Potency result in test [1], in test [5] and in test [6] was “inactive” throughout. In addition, the Potency in test [7] is 12.7 µM (active).

For the compound `CCC1C(C)=NN=C(c2ccc(OC)c(OC)c2)c2cc(OC)c(OC)cc21` (centres undefined), the Potency entry in test [4] and in test [3] was “inactive” throughout.

On to `COc1ccc2c3c1O[C@H]1C(=O)CC[C@H]4[C@@H](C2)N(C)CC[C@]314`, for which, in test [2], the Potency entry was “inactive”.

As for `C[N+]1(C)[C@@H]2CC[C@H]1CC(OC(=O)c1c[nH]c3ccccc13)C2` (some centres undefined), the Potency result in test [1], in test [5], in test [6], in test [2] and in test [3] was “inactive” each time.

For `OC[C@@H](O)[C@H]1O[C@@H]2O[C@@H](C(Cl)(Cl)Cl)O[C@@H]2[C@H]1O`, the Potency result in test [1], in test [2] and in test [3] was “inactive” throughout.

As to `N#CC1(N2CCCCC2)CCCCC1`, the Potency entry in test [2] and in test [3] was “inactive” throughout.

For the compound `C[N+]1([O-])[C@@H]2CC(OC(=O)[C@H](CO)c3ccccc3)C[C@H]1[C@@H]1O[C@@H]12` (some centres undefined), the Potency entry in test [1], in test [5], in test [6] and in test [2] was “inactive” throughout.

As to `OC(c1ccccc1)(c1ccccc1)C1CN2CCC1CC2` (centres undefined), the Potency entry in test [5], in test [6], in test [2] and in test [3] was “inactive” in each case.

In the case of `CCCCC[C@@H](O)C1C(=O)OC(C)[C@H](O)/C=C/C=C/C=C/C=C/C=C(\C)C(O)C(O)C(O)C[C@H](O)C[C@H](O)C[C@H](O)C[C@H](O)C[C@@H]1O` (some centres undefined), the Potency result in test [1], in test [2] and in test [3] was “inactive” in each case.

Turning to `O=C(CS(=O)C(c1ccccc1)c1ccccc1)NO` (centres undefined), the Potency entry in test [1], in test [2] and in test [3] was “inactive” in each case.

As to `C[C@H]1CC[C@]2(NC1)O[C@H]1C[C@H]3[C@@H]4CC[C@H]5C[C@@H](O[C@@H]6O[C@H](CO)[C@H](O[C@@H]7O[C@H](CO)[C@@H](O)[C@H](O[C@@H]8OC[C@@H](O)[C@H](O)[C@H]8O)[C@H]7O[C@@H]7O[C@H](CO)[C@@H](O)[C@H](O)[C@H]7O)[C@H](O)[C@H]6O)CC[C@]5(C)[C@H]4CC[C@]3(C)[C@H]1[C@@H]2C`, the Potency was 1.97 µM (active) in test [1] and 5.96 µM (active) in test [6]. The Potency entry in test [7] is “inactive”.

In the case of `CC(=O)O[C@H]1C[C@H](O[C@H]2[C@@H](O)C[C@H](O[C@H]3[C@@H](O)C[C@H](OC4CC[C@@]5(C)[C@H](CC[C@@H]6[C@@H]5CC[C@]5(C)[C@@H](C7=CC(=O)OC7)CC[C@]65O)C4)O[C@@H]3C)O[C@@H]2C)O[C@H](C)[C@H]1O[C@@H]1O[C@H](CO)[C@@H](O)[C@H](O)[C@H]1O` (some centres undefined), the Potency is 0.393 µM (active) in test [1] and 1.68 µM (active) in test [6].

In the case of `CCN1C[C@]2(COC)[C@H](O)C[C@H](OC)[C@@]34[C@@H]5C[C@@]6(O)[C@H](OC(=O)c7ccccc7)[C@@H]5[C@@](OC(C)=O)([C@@H]([C@H](OC)[C@H]23)[C@@H]14)[C@@H](O)[C@@H]6OC`, the Potency result in test [4], in test [1], in test [2] and in test [3] was “inactive” throughout.

Consider `Cc1nnc2n1-c1ccc(Cl)cc1C(c1ccccc1Cl)=NC2`, for which, in test [4], the Potency entry was “inactive”.

`CN1[C@H]2CC[C@@H]1[C@@H](C(=O)O)[C@@H](OC(=O)c1ccccc1)C2`: in test [2], the Potency entry was “inactive”.

On to `C=C[C@H]1CN2CC[C@H]1C[C@@H]2[C@@H](O)c1ccnc2ccccc12`, for which the Potency in test [1] was 8.41 µM (active).

As to `NC1=NC(=O)N2CC12` (centres undefined), the Potency entry in test [2] and in test [3] was “inactive” throughout.

On to `S=C(S)N1CCNCC1`, for which the Potency result in test [1], in test [2] and in test [3] was “inactive” each time.

Consider `CCNC(C)Cc1cccc(C(F)(F)F)c1` (centres undefined), for which the Potency entry in test [2] and in test [3] was “inactive” each time.

Take `O=C1CCO1`: the Potency entry in test [1], in test [5], in test [7], in test [6], in test [2] and in test [3] was “inactive” in each case.

Turning to `CNC(C)C(O)c1ccc(O)cc1` (centres undefined), the Potency result in test [1], in test [2] and in test [3] was “inactive” throughout.

As to `CC(C)C[C@H](CN)CC(=O)O`, the Potency entry in test [1], in test [2] and in test [3] was “inactive” in each case.

In the case of `C[N+]1(C)CCCCC1COC(=O)C(O)(c1ccccc1)c1ccccc1` (centres undefined), the Potency result in test [5], in test [7] and in test [6] was “inactive” throughout.

As to `CCCC(=O)OC(C(Cl)(Cl)Cl)P(=O)(OC)OC` (centres undefined), the Potency result in test [5], in test [6] and in test [2] was “inactive” each time. The Potency in test [7] was 33.5 µM (active).

`C[N+]1([O-])[C@@H]2CC[C@H]1CC(OC(=O)C(CO)c1ccccc1)C2` (some centres undefined): the Potency entry in test [2] and in test [3] was “inactive” each time.

With `CC(C)CCC(=O)O[C@H]1CC[C@H]2[C@@H]3CCC4=CC(=O)CC[C@]4(C)[C@H]3CC[C@]12C`, the Potency entry in test [5], in test [6] and in test [3] was “inactive” throughout. Also, in test [7], the Potency is 0.0042 µM (active).

For `CN(C)[C@H](Cc1ccccc1)c1ccccc1`, the Potency result in test [1], in test [2] and in test [3] was “inactive” in each case.

In the case of `O=C1Nc2ccc(Cl)cc2C(c2ccccc2Cl)=NC1O` (centres undefined), the Potency entry in test [4], in test [5], in test [7], in test [2] and in test [3] was “inactive” throughout.

Consider `Oc1cccc[c]1[Hg][Cl]`, for which the Potency in test [1] was 11.1 µM (active); in test [5], 6.74 µM (active); in test [6], 4.22 µM (active).

Turning to `CCC1(c2ccccc2)C(=O)NC(=O)N(C(=O)c2ccccc2)C1=O` (centres undefined), the Potency in test [1] was 23.7 µM (active).

Take `C#CCN1CC(=O)N(COC(=O)C2C(C=C(C)C)C2(C)C)C1=O` (centres undefined): the Potency entry in test [4], in test [2] and in test [3] was “inactive” each time.
